# In the library only some 15% were active in any assay of this set; here they are far more common.
# HCMV inh – blocks human cytomegalovirus replication; AID 1259415; 410,000 tested, 4.5% active; HFF cells, HCMV-luciferase reporter, 72 h; hits give low values; activity change, negative = inhibition, % at 57.5 µM; in the data active = activity change below about -60%; inconclusive = no clear call, values can overlap the other calls; inactive = above about -39%
#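 Human foreskin fibroblasts infected with luciferase-reporter HCMV at MOI 1 PFU/cell, compounds at two doses. Luciferase measured 72 h post infection; normalized to buffer-only basal and Salinomycin (10uM) controls.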
# Pf growth 48h – P. falciparum growth inhibition at 48 hours (one generation) | AID 504832 | Potency, µM (titrated, usually from 28.7 µM), hits mostly inhibitors | 310,000 tested, 5.9% active | P. falciparum luciferase growth in erythrocytes, 48 h
#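 Compounds are pin-transferred into medium, infected erythrocytes (2% hematocrit, 0.1% parasitemia final) are added, and plates sit one parasite generation at 37 C in 5% CO2. Detection reagent is then added and luminescence measured.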
# HCV inhibitor – inhibitors of hepatitis C virus infection; Huh7.5.1 HCVcc-Cre infection, luciferase reporter, 44 h; Potency, µM (titrated, usually from 41.8 µM), hits mostly inhibitors; 340,000 tested, 3.4% active; AID 651820
#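 Antiviral activity was scored by luciferase reporter output from cells infected with HCVcc-Cre (~0.5 moi) in presence of compound, 44 h infection period, cells seeded 1,000/well 4 h prior.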
# Pf growth 96h – inhibits malaria parasite growth, 96 h. P. falciparum luciferase reporter growth, 96 h. Potency, µM (titrated, usually from 28.7 µM), most hits filed as inhibitors. 320,000 tested, 6.9% active
#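 Delayed-death screen, second-generation endpoint: infected erythrocytes, 2% hematocrit, 0.05% parasitemia final; 96 hours at 37 C, 5% CO2; luciferase detection reagent; luminescence decrease equals reduced growth.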
# SARS PLpro yeast – inhibitors of SARS-CoV papain-like protease in yeast. S. cerevisiae expressing SARS-CoV PLpro, growth rescue. Potency, µM (highest dose often 32.9 µM), most hits filed as activators. 330,000 tested, 0.19% active. AID 485353; calls by dose curve; note: nearly all actives have a fitted effect of over 55% in size
# Sm TGR inh – S. mansoni TGR enzyme inhibition; purified TGR, DTNB reduction, TNB absorbance 405 nm; Potency, µM (top dose mostly 114 µM), usual class: inhibitors; AID 485364; Q962Y6; 360,000 tested, 3% active; note: nearly all actives have a fitted effect of over 60% in size
#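 First, TGR (20 nM dispensed) and NADPH were mixed with compound. Second, a 15 min room-temperature incubation followed. Third, further NADPH and then DTNB were added to start the reaction. Finally, TNB absorbance was monitored kinetically.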
# Hits are given with their value; . = inactive; ? = inconclusive; / = not tested or not shown; [ ] = dose if it differs, or a comment. Unless noted, calls come from the whole dose curve; as a rule, active = well fitted curve in the direction sought with a large enough effect; inconclusive = small, poorly fitted or top-dose-only effect, or another doubt; inactive = no such curve, though single readings can be large; an effect the other way counts as inactive or inconclusive.
SMILES,HCMV inh,Pf growth 48h,HCV inhibitor,Pf growth 96h,SARS PLpro yeast,Sm TGR inh
COc1ccc(-n2nc3c(N4CCC(C(=O)NCC(C)c5ccccc5)CC4)nnc(C)c3c2C)cc1 (stereo not given),?,?,11µM,.,.,.
Cc1ccc(CCNC(=O)c2cn(C)c3ccc(S(=O)(=O)N4CCCCC4)cc3c2=O)cc1,.,/,/,/,/,22µM
CCOC(=O)c1cc(C)n(CC2CCC(C(=O)Nc3ccc(Cl)cc3)CC2)c1C (stereo not given),-79.5,/,/,/,/,.
CCCc1nc(SCC(=O)c2ccc(OC)cc2)c2ccccc2n1,-83.0,?,12.6µM,.,.,.
Cc1cc2c(cc(C(=O)OC(C(=O)NC3CCCCC3)C(C)C)n2C)o1 (stereo not given),?,?,15.8µM,.,.,.
Nc1ccc(C(=O)Nc2ccc(OC(F)(F)C(F)F)c(NC(=O)c3ccc(N)cc3)c2)cc1,-68.0,.,6.31µM,?,.,.
CN(CC(=O)NC(=O)NC1CCCCC1)CC(=O)Nc1ccc(OC(F)(F)F)cc1,.,5.2µM,.,?,.,.
CCCCC1(Br)C(=O)N(c2ccccc2)N(c2ccccc2)C1=O,?,?,.,.,.,14µM
CCOC(=O)C1CCCN(C(=O)COc2ccc(C(=O)c3ccc(F)cc3)cc2)C1 (stereo not given),.,/,13µM,/,.,/
Cc1cc(N(C)C)cc(C)c1N=Nc1cc[n+]([O-])cc1,.,/,/,/,/,/
CCOc1ccccc1CNC(=O)C1CCCN(c2nc3ccccc3o2)C1 (stereo not given),/,.,/,3.7µM,.,.
C#CCOCCOCCOCCNc1nc(N2CCN(C(=O)C([C@@H](C)CC)n3cc(C(N)CO)nn3)CC2)nc(N2CCN(C(=O)[C@H](CCC(=O)O)n3cc(C(N)[C@H](C)CC)nn3)CC2)n1 (stereo not given in full),/,.,/,.,.,.
COc1ccc(C2CC(=O)Nc3c2c(C)nn3-c2nncc(-c3ccc(C)cc3)n2)c(OC)c1OC (stereo not given),.,/,/,/,/,.
Cc1[nH]n2c(=O)cc(Cc3ccccc3)nc2c1C#N,.,.,.,10µM,.,.
CCOc1ccccc1C(=O)Nc1cccc2ccc(C)nc12,.,/,/,/,/,.
CC(=O)c1cccc(Nc2ccc(C#N)cc2)c1,.,/,/,/,/,/
O=C(CCCN1C(=O)/C(=C/c2ccccc2Cl)SC1=S)Nc1ccccn1,-97.0,.,?,?,.,.
CCC[N+]1(CC#CC(O)(c2ccccc2)C2CCCCC2)CCCCC1 (stereo not given),.,1.65µM,.,.,.,.
COc1ccc(CCN(C)C(=O)CCc2nnc(-c3ccccc3)o2)cc1OC,.,.,.,.,.,.
COCCn1c(C)cc(O)c(C(c2ccccc2)N2CCCCC2)c1=O (stereo not given),?,/,/,/,/,.
CCOc1ccccc1CNC(=O)C1CCCN(c2nnc(C)c3c(C)n(-c4ccccc4)nc23)C1 (stereo not given),-107,13µM,?,.,.,.
CCCCCc1c(C)nc(N2CCOCC2)[nH]c1=O,.,.,.,8.28µM,.,.
COc1cccc(Nc2nnc(SCc3cc([N+](=O)[O-])cc4c3OCOC4)s2)c1,.,.,11µM,.[5.75 µM],?,.
CC1(C)C(c2cccs2)=NC(c2ccccc2)N1O (stereo not given),.,.,.,9.3µM,.,.
C=CCOC(=O)C1=C(C)NC(=O)NC1c1cc2c(cc1Br)OCO2 (stereo not given),.,.,.,.,.,.
SMILES,HCMV inh,Pf growth 48h,HCV inhibitor,Pf growth 96h,SARS PLpro yeast,Sm TGR inh
S=C(NCc1ccco1)Nc1ccccn1,?,.,.,?,.,14µM
CCCS(=O)(=O)NC(=O)C1(C)CCN(C(=O)c2ccccc2OC(C)=O)C1 (stereo not given),.,/,/,/,/,/
CC(=O)N1CCc2c(sc3c2c(=O)n(-c2ccc(C)cc2)c(=O)n3Cc2ccccc2C)C1,.,/,/,/,/,.
Cc1cnc(NC(=O)c2cc3c(C)nn(-c4ccccc4)c3s2)s1,.,6.6µM,?,?,.,.
O=C(NCc1ccccn1)C(C(=O)c1ccc(F)cc1)n1ccccc1=O (stereo not given),.,.,.,13µM,.,.
CN(C)c1ccc(/C=C2/C(=O)NC(=O)N(CCc3ccc(F)cc3)C2=O)cc1,.,.,.,?,.,?
Nc1ccccc1N1CCN(C(=O)c2ccccc2)CC1,.,.,.,.,.,.
Cc1ccc(N2CCN(S(=O)(=O)c3ccc4oc(=O)ccc4c3)CC2)cc1Cl,.,.,.,.,.,.
CC[n+]1c(/C=C(\C)OC)sc2ccccc21,.,.,.,.,.,.
O=C(/C=C/c1ccco1)N(Cc1cccc(F)c1)C1CCS(=O)(=O)C1 (stereo not given),.,.,.,?,.,10µM
C[C@H](NC(=O)C[C@@H]1C=C[C@@H](NC(=O)CN2CCOCC2)[C@@H](CO)O1)c1ccccc1,.,/,/,/,/,/
Cc1ccc(NC(=O)C2CCCN2C(=O)OCc2ccccc2)cc1F (stereo not given),.,.,?,?,.,.
CC(c1nc2ccccc2[nH]1)N(C(=O)Cc1csc2ccccc12)c1cccnc1 (stereo not given),.,/,/,/,/,/
COc1ccc(OC)c(Nc2cc(-c3ccccc3)nc(N)n2)c1,-90,?,?,.,.,.
Cc1ccc(OC(C)C(=O)Nc2ccccc2C(=O)NCc2cccnc2)cc1C (stereo not given),.,?,/,.,.,.
N#Cc1ccc(NC(=O)Cn2c3[n+](c4ccc(C(F)(F)F)cc42)CCCCC3)cc1,?,11.7µM,.,4.65µM,.,.
CCN1C(=O)N(CC)C(=O)C2(Cc3ccccc3N3CCN(c4ccccc4)CC32)C1=O (stereo not given),.,?,.,?,.,44.7µM
COc1ccc(-c2cc(C(=O)NCCc3ccc(OC)c(OC)c3)c3c(-c4ccc(F)cc4)[nH]nc3n2)cc1,.,/,/,/,/,.
COc1cccc(Nc2cc3c(cn2)cc(-c2cnn(C)c2)n3C)c1,.,/,/,/,/,/
N#Cc1ccc(C(=O)N2CCCCC2c2cc(C(=O)Nc3cccc(C#N)c3)no2)cc1 (stereo not given),.,/,/,/,/,/
COc1ccc2c(c1OC)CN1CCc3cc4c(cc3[C@H]1C2)OCO4,/,3.7µM,11µM,0.72µM,.,.
O=C(NC1CCCCC1)c1cc(C2CC2)nn1-c1ccccc1,.,?,.,.,.,?
COc1ccc([C@H]2CC(=O)C=C(c3ccc(C)c4ccccc34)C2)cc1,.,?,.,1.2µM,.,.
Nc1ccccc1C(=O)NNc1c2ccccc2nc2ccccc12,.,?,?,?,.,.
CC(=O)c1cccc(NC(=O)N2CCC(CN3CCCCC3)CC2)c1,.,/,/,/,/,.
COc1cc(OC)c2c(-c3ccccc3)cc(=O)oc2c1C(CCN1CCCCC1)c1ccc(N(C)C)cc1 (stereo not given),/,10µM,.,?,.,.
Cc1ccc(C2=CC(=O)C[C@H](c3ccc(Cl)cc3)C2)cc1,/,.,.,.,.,.
COc1cc(-c2nnc(SCC(=O)c3ccc(C)cc3)o2)cc(OC)c1OC,.,.,?,?,.,.
N#Cc1ccc2c(c1)C[C@]1(c3ccsc3)Oc3c(c(=O)oc4ccccc34)C2O1,/,?,/,?,.[6.58 µM],7.08µM

# Bioassay records deposited in PubChem BioAssay by National Center for Advancing Translational Sciences (NCATS).
